About 83,000 compounds went through this panel and 20% of them were active in at least one assay; those are over-represented in the sample as a whole.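 Step 1: grow cells in 96-well plates. Step 2: add test compound at a single concentration. Step 3: incubate 48 h. Step 4: record percent growth.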 A number with no mark means an inactive call. Active and inactive are the calls of the source. Rule for the calls: active = growth percent below 10; inactive = the rest.
How the values were obtained:
Assay in all cases: NCI-60 one-dose screen, 48 h (100 = growth as untreated, 0 = no growth, -100 = all killed)
Conditions in all cases: 10 µM unless noted
SK-MEL-2 melanoma = test system: SK-MEL-2 melanoma
EKVX NSCLC = test system: EKVX NSCLC
SN12C renal = test system: SN12C renal
UO-31 renal = test system: UO-31 renal
TK-10 renal = test system: TK-10 renal
ACHN renal = test system: ACHN renal
CAKI-1 renal = test system: CAKI-1 renal
A498 renal = test system: A498 renal
CCRF-CEM leukemia = test system: CCRF-CEM leukemia
MOLT-4 leukemia = test system: MOLT-4 leukemia

Structure (SMILES) | growth (SK-MEL-2 melanoma) | growth (EKVX NSCLC) [%] | growth (SN12C renal) | growth (UO-31 renal) [%] | growth (TK-10 renal) | growth (ACHN renal) | growth (CAKI-1 renal) | growth (A498 renal) | growth (CCRF-CEM leukemia) | growth (MOLT-4 leukemia)
O=S(=O)(Nc1ccc(Cl)c(C(F)(F)F)c1)c1ccc(-c2cnc(C3CC3)o2)cc1 | 5.31% (active) | 31.5 | 10.7% | 35.5 | 3.01% (active) | 34.6% | 35.6% | -8.08% (active) | 9.87% (active) | 5.21% (active)
O=C(Nc1cccc(Cl)c1)Nc1cccc(Cn2c(=O)[nH]c3ccc(Oc4ncccn4)cc3c2=O)c1 | 69.6% | 72.4 | 76% | 61.8 | 68.9% | 72.2% | 63.8% | 48.7% | 32.6% | 6.46% (active)
CC(C)c1ccc(Cc2cnc(NC(=O)c3cc(Br)cs3)s2)cc1 | 23.7% | 43.9 | 49.7% | 55 | 46.7% | 41.6% | 31.3% | 18.8% | 20% | 43.2%
COc1cc(OC)c(/C=C/C(=O)c2c(OC)cccc2OC)c(OC)c1 | -14.9% (active) | 42.9 | 24.1% | 28.9 | 33.5% | 19.6% | 14.8% | 21.4% | 16.2% | 18.6%
Cc1ccc(-c2nc([P+](c3ccccc3)(c3ccccc3)c3ccccc3)c(S(=O)(=O)c3ccc(C)cc3)o2)cc1 | 22.1% | 22.6 | 3.91% (active) | 14.9 | 2.83% (active) | -13.4% (active) | 5.62% (active) | -0.861% (active) | -6.52% (active) | -3.24% (active)
O=C(CSc1oc(-c2ccccc2)nc1S(=O)(=O)c1ccccc1)Nc1ccc(F)cc1 | 87.6% | 78.2 | 89% | 76.8 | 91.8% | 80.2% | 73.1% | 82.6% | 84.7% | 73.3%
Cc1ccc(NC(=O)c2sc3nc(C)c(Br)c(C)c3c2N)cc1 | 82.6% | 61.9 | 70.5% | 65.4 | 50.7% | 34.5% | 74.3% | 76.5% | 94.7% | 90%
CCn1cc(C(=O)NNC(=S)Nc2ccc(C)cc2)c(=O)c2ccc(C)nc21 | 104% | 101 | 88.6% | 78.9 | 100% | 95.5% | 95.4% | 76.4% | 90.7% | 102%
CC(C)c1ccc(C(=O)Nc2nc3ccc(O)c(CN(C)C)c3s2)cc1 | 102% | 95.8 | 90.7% | 91.2 | 99.6% | 81.6% | 65.4% | 72.3% | 73.5% | 62.7%
COc1ccc(/C=N/C2=C(C#N)C(c3ccccc3)c3ccc4ccccc4c3O2)cc1 (stereo not given) | 49.4% | 42.9 | 38% | 29.6 | 59.7% | 35.4% | 28% | 19.3% | 9.58% (active) | 19.2%
O=C1/C(=C\c2ccc3nccnc3c2)SC(=S)N1CCc1ccc(O)cc1 | 97.1% | 100 | 86.9% | 49.7 | 67.8% | 94% | 78.9% | 83.1% | 79% | 106%
COC(=O)c1c(C)c2n(c1C)C(=O)C(c1ccccc1)=C2 | 77.7% | 10.2 | 78.7% | 57.9 | 143% | 74% | 33.1% | 84.2% | 92.8% | 66.8%
COc1ccc(Cc2cnc(NC(=O)c3cc(C)oc3C)s2)cc1 | 47.7% | 36.8 | 42.7% | 39.6 | 58% | 40.3% | 25.3% | 16.5% | 29.3% | 19.2%
CSc1nc2ccccc2cc1/C=[N+](\[O-])c1ccccc1 | 95.5% | 79.5 | 45.2% | 42.8 | 98% | 80% | 80.8% | 102% | 10.5% | 22%
COc1cc(OCc2cccc(Br)c2C)cc(OC)c1C=O | 88% | 80.8 | 77.5% | 71.8 | 45.4% | 90.7% | 24.2% | -88.7% (active) | 77% | 80.2%
CCCCNCCCCCNc1cc(OC)cc2cccnc12 | 106% | 106 | 97.6% | 63.1 | 100% | 100% | 114% | 87.9% | 106% | 100%
CCN(CC)Cc1cc(C=C2C(=O)NC(=S)NC2=O)cc(OC)c1O | 119% | 106 | 100% | 90.1 | 110% | 107% | 99.3% | 98.8% | 104% | 108%
